# Rows were chosen to be rich in hits. Some 19% of all compounds tested hit in one or more screens of this group.
# DT40 TDP1 CPT: growth inhibition of DT40 Tdp1-/-;hTDP1 cells with camptothecin (screen for TDP1 inhibitors) | chicken DT40 Tdp1-/-;hTDP1 cells + 20 nM CPT, ATP luminescence, 48 h | Potency, µM (series often up to 46.2 µM), without a hit: at the highest dose activity change, negative = growth inhibition, most hits filed as inhibitors | 12% of 420,000 active | AID 686979; also: nearly all actives have a fitted effect of over 55% in size
#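 Cell growth measured by CellTiter-Glo luminescence after a minimum 48 h, 37 C compound exposure with 20 nM CPT in Tdp1-knockout DT40 cells stably expressing hTDP1, seeded 400/well; qHTS titration format.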
# KB-V1 cytotox: KB-V1 MDR subline cytotoxicity | KB-V1 MDR cells viability, CellTiter-Glo, 72 h | Potency, µM (titrated, usually from 46.1 µM), hits mostly cytotoxic | 3.4% of 400,000 active; also: nearly all actives have a fitted effect of over 60% in size
#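 Cytotoxicity toward P-gp-expressing KB-V1 cells was determined as loss of CellTiter-Glo luminescence after 72 h at 37 degrees C. Compounds were tested in quantitative HTS format across a concentration range, with curves fitted to normalized data.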
# HT1080NT lethal: kills 2HG-producing HT-1080-NT fibrosarcoma cells; HT-1080-NT fibrosarcoma viability, CellTiter-Glo ATP luminescence, 48 h; Potency, µM (highest dose often 46.1 µM), for the others: top-dose activity, negative = less viability, most hits filed as cytotoxic; 1.6% of 360,000 active;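 also: NT is the 2HG producing partner of a matched IDH1 knockdown line; 0% = DMSO-treated cells and -100% = media-only wells without cells; nearly all actives have a fitted effect of over 55% in size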
#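 Toxicity toward the 2HG-producing NT line was scored as %Activity, normalised to DMSO and no-cell wells, from CellTiter-Glo luminescence after 48 hours' treatment.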
# KB-3-1 cytotox: kills parental KB-3-1 adenocarcinoma cells; KB-3-1 viability, CellTiter-Glo ATP luminescence, 72 h; Potency, µM (titrated, usually from 46.1 µM), usual class: cytotoxic; 1.4% of 400,000 active; also: nearly all actives have a fitted effect of over 60% in size
#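 72 h, 37 °C compound treatment of KB-3-1 parental cells; CellTiter-Glo added, 10 min, luminescence read. Data corrected against DMSO-only plates and normalized before curve fitting.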
# HT1080 IDH1KD tx: kills HT-1080 cells with IDH1 knockdown | HT-1080 IDH1 knockdown viability, ATP luminescence, 48 h | Potency, µM (top dose mostly 46.1 µM), without a hit: at the top dose activity, negative = toxicity, actives largely listed as cytotoxic | 2% of 360,000 active | AID 686971;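 also: 0% = DMSO wells and -100% = cell-free medium wells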
#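 Viability of IDH1-knockdown HT-1080 fibrosarcoma cells was assessed by CellTiter-Glo after 48 h at 37 °C with titrated compound; concentration-effect curves were classified by fit quality and response size.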
# DT40 TDP1 no CPT: qHTS for Inhibitors of human tyrosyl-DNA phosphodiesterase 1 (TDP1): qHTS in cells in absence of CPT; 15% of 420,000 active; Potency, µM (series often up to 46.2 µM), for the others: top-dose activity change, negative = growth inhibition, most hits filed as inhibitors; DT40 Tdp1-/- hTDP1 cells, no CPT, ATP luminescence, 48 h; AID 686978, 2013; also: nearly all actives have a fitted effect of over 55% in size
#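 No-CPT arm: Tdp1-/-;hTDP1 DT40 cells (400/well) plus compounds, incubated ≥48 hr at 37 °C. Readout CellTiter-Glo luminescence.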
# Starred values were filed as active, the others as inactive; i = inactive; ? = inconclusive; nt = no result shown; [ ] = dose if it differs, or a comment. Calls follow the shape of the dose curve; as a rule, active = well fitted curve in the direction sought with a large enough effect; inconclusive = small, poorly fitted or top-dose-only effect, or another doubt; inactive = no such curve, though single readings can be large; an effect the other way counts as inactive or inconclusive. Unless noted, % is scaled to controls: 0 for no effect and ±100 for the full control effect; potency is read from the fitted curve at half-maximal effect.
SMILES,DT40 TDP1 CPT,KB-V1 cytotox,HT1080NT lethal,KB-3-1 cytotox,HT1080 IDH1KD tx,DT40 TDP1 no CPT
Cc1cccc(NS(=O)(=O)c2ccc(C(=O)NCC(c3ccccc3)N(C)C)cc2)c1C (stereo not given),16µM*,i,?,i,?,?
CC(C)(C)NC(=O)C1c2ccccc2OCC(=O)N1Cc1ccco1 (stereo not given),-14%,i,21%,i,20%,16%
CCN(CC)CCNC(=O)c1c(C)n(-c2ccccc2)c2cc(Br)c(OC)cc12,?,i,?,?,16µM*,18µM*
Cc1ccc(C)c(N2N=C(C(=O)OCc3nnc(-c4ccccc4Br)o3)CCC2=O)c1,-3%,i,-1%,i,-2%,-3%
CC(=O)Nc1ccc(-c2c(C)cc3oc(=O)cc(-c4ccccc4)c3c2C)cc1,-8%,i,-12%,i,-18%,?
NNc1nc2c(-c3ccc(F)cc3)nnn2c2ccccc12,10µM*,i,-25%,i,-27%,12µM*
O=C(CCl)N(c1ccccc1)C1CCCCC1,2.6µM*,?,5.2µM*,i,3.3µM*,2.9µM*
O=C(NNC(=S)Nc1ccccc1)c1cccc(Br)c1,-12%,i,12%,i,6%,-25%
Cc1cc(NCCO)nc(-n2nc(C)cc2C)n1,13%,i,5%,i,6%,-5%
CC(CCc1ccccc1)NC(=O)COC(=O)c1ccc(NC(N)=O)cc1 (stereo not given),-11%,i,17%,i,21%,0%
C[C@H]1CN([C@@H](C)CO)C(=O)CCCn2nncc2CO[C@@H]1CN(C)Cc1ccncc1,-25%,i,-2%,i,2%,-3%
Cc1cccc(C)c1NC(=O)C1(C)CN(S(C)(=O)=O)CC(=O)N1CCc1ccc(O)cc1 (stereo not given),27%,i,20%,i,5%,9%
COc1cc(/C=C(\C#N)c2nc3ccccc3[nH]2)ccc1Oc1ccc([N+](=O)[O-])cn1,12µM*,i,?,i,?,21µM*
COC1=C(Nc2ccc(O)cc2)C(=O)c2ccccc2C1=O,4.1µM*,?,10µM*,?,23µM*,?
COc1ccc(-n2cc(-c3ccccc3)c3c(NN4CCOCC4)ncnc32)cc1,?,?,-25%,i,-23%,16µM*
O=C(C1CCCCN1S(=O)(=O)c1ccccc1)N1CCN(Cc2ccccc2)CC1 (stereo not given),?,i,3%,?,-5%,-26%
CCOC(=O)c1c(NC(=O)c2ccccc2C)sc2c1CC(C)(C)OC2,?,i,-5%,i,-2%,?
CCOc1ccc(C2CC(=O)Nc3nc(SCc4ccccc4C)[nH]c(=O)c32)cc1OC (stereo not given),?,i,nt,i,nt,15µM*
CCOC(=O)c1[nH]c2ccccc2c1NC(=O)c1cc(OC)cc(OC)c1,23µM*,8.2µM*,nt,i,nt,23µM*
NCCN1C(=O)c2ccccc2C1(O)c1ccc(Cl)cc1 (stereo not given),?,nt,nt,nt,nt,13µM*
O=C1NC(Cc2ccccc2)c2nc3cc(Cl)ccc3c(=O)n2-c2ncccc21 (stereo not given),?,?,1%,?,-3%,?
C[C@@H](O[C@H]1OCCN(Cc2n[nH]c(=O)[nH]2)[C@H]1c1ccc(F)cc1)c1cc(C(F)(F)F)cc(C(F)(F)F)c1,19µM*,nt,nt,nt,nt,21µM*
COc1ccc(-c2oc3c(c2C#CC(C)(C)O)C(OC)CCC3)cc1 (stereo not given),?,i,?,i,-4%,16µM*
COc1cccc2c1C1COC3C4CC(C(=O)O)C(C(C2)N13)N4C (stereo not given),5.2µM*,16µM*,5.8µM*,?,7.3µM*,12µM*
O=c1cnc2cnc(Oc3ccccc3)nc2n1C[C@H]1CCCO1,-16%,nt,nt,nt,nt,?
SMILES,DT40 TDP1 CPT,KB-V1 cytotox,HT1080NT lethal,KB-3-1 cytotox,HT1080 IDH1KD tx,DT40 TDP1 no CPT
O=C(NC(=S)Nc1ccc(N2CCCCC2)cc1)c1cccs1,21µM*,i,1.3µM*,i,4µM*,?
O=C(CSc1nc(-c2cccs2)cc(C(F)(F)F)n1)NCc1ccccc1,?,i,-2%,i,?,23µM*
Cc1cc(=O)[nH]c(NN=C2CCCCC2C)n1 (stereo not given),?,i,0%,?,0%,18µM*
O=C(Nc1ccc2c(c1)OCCO2)C1CCCN1C(=O)Nc1ccc(F)cc1 (stereo not given),-10%,i,10%,i,5%,14%
CN(C)S(=O)(=O)c1cccc(C(=O)Nc2ccccc2)c1,0%,i,1%,i,-7%,-22%
CCc1ccc(-c2nc(CS(=O)CC(=O)NC3CCCCCC3)c(C)o2)cc1 (stereo not given),-21%,i,-11%,i,-6%,-18%
Cc1cccc(N2CCN(C(=O)C3CCN(S(=O)(=O)c4c(C)noc4/C=C/c4ccccc4F)CC3)CC2C)c1 (stereo not given),10µM*,nt,nt,nt,nt,6.5µM*
COc1cc2c(cc1OC)CN(C(=O)c1ccc([N+](=O)[O-])o1)CC2,?,?,13µM*,i,?,?
Cc1cc(Nc2ccc(C(C)C)cc2)nc(-n2nc(C)cc2C)n1,0.58µM*,nt,nt,nt,nt,0.82µM*

# Compound activity as filed in PubChem BioAssay.
